DAX1 inh-1 = inhibitors of human orphan nuclear receptor DAX1 (NR0B1) | P51843 | HEK293 Gal4-DAX1 luciferase reporter, luminescence | inhibition, % at 6.75 µM | hit rate 0.99% among 340,000 | AID 504766;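 active = inhibition above the mean over all tested compounds plus 3 SD, cut at about 4.2% in these data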;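 also: 0% = DAX1-transfected cells with DMSO and 100% = empty-vector control cells with DMSO; inhibition shows as a rise in luminescence from relieved DAX1 repression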
Target sequence (P51843 207-470 limits assumed): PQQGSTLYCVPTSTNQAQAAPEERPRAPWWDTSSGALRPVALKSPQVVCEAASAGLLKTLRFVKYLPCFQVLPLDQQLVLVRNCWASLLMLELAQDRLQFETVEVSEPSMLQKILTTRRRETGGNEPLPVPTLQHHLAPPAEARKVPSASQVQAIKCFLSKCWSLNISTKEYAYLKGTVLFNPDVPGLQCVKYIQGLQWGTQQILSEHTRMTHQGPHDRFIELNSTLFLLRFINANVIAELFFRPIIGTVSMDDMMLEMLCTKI
hgDAF12 agonist = activates the H. glycines DAF-12 receptor ligand-binding domain; HEK293 GAL4-hgDAF12 UAS-luciferase reporter, agonist luminescence; normalized to butyrate control; hit rate 1.8% among 370,000; activation, % at 6.8 µM;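 active = activation above a cutoff set at the mean of all screened compounds plus 3 SD, cut at about 10% in these data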;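 also: 0% = DMSO wells and 100% = sodium butyrate wells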
DAX1 inh-2 = DAX1 (NR0B1) inhibition, primary screen. HEK293T StAR-luciferase reporter, SF-1/DAX-1 repression relief. inhibition, % at 6.8 µM. hit rate 1.1% among 370,000;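 active = inhibition above the mean over all tested compounds plus 3 SD, cut at about 3.6% in these data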;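 also: 0% = DAX-1 cells with DMSO and 100% = cells lacking DAX-1 with DMSO; higher inhibition means more luminescence from relief of DAX-1 repression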
hcDAF12 agonist = activates DAF-12 receptor from parasite H. contortus; HEK293 hcDAF-12 lit1-tk-luc reporter, luminescence; 0% DMSO, 100% Δ7-dafachronic acid; activation, % at 6.8 µM; hit rate 1.4% among 370,000; AID 652067;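 active = activation above the mean of all tested compounds plus 3 SD, cut at about 5.5% in these data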;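 also: 100% = response to 3 µM Δ7-dafachronic acid high control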
ssDAF-12 act = S. stercoralis DAF-12 activation, primary screen | HEK293 ssDAF-12/GRIP1 lit1-tk-luc reporter, luminescence; % of 3 µM dafachronic acid response | AID 652126 | activation, % at 6.8 µM | hit rate 1% among 370,000;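 active = activation above the mean over all tested compounds plus 3 SD, cut at about 0.9% in these data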;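 also: 0% = DMSO-only wells and 100% = 3 µM delta7-dafachronic acid wells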
DAX1 conf = confirmation of human DAX1 (NR0B1) inhibitors; shares compounds with DAX1 inh-2; hit rate 87% among 2,400; HEK293T StAR-promoter luciferase reporter, SF-1/DAX-1 repression; inhibition, % at 6.8 µM;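 active = inhibition above the average of every tested compound plus 3 SD, cut at about 3.8% in these data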;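 also: 0% = DAX-1 cells with DMSO and 100% = no DAX-1 control cells with DMSO; active compounds raise luminescence by relieving repression of the StAR reporter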
SF1 AF2mut Luc = counter-screen for DAX1 inhibitors: nonselective inhibitors with SF-1 AF2 mutant; hit rate 78% among 2,400; inhibition, % at 6.8 µM; HEK293 StAR-luciferase, luminescence; shares compounds with DAX1 inh-2; AID 652136;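 active = inhibition above the mean of all tested compounds plus 3 SD, cut at about 3% in these data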;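 also: 0% = DAX-1 transfected cells with DMSO and 100% = cells without DAX-1 with DMSO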
LXRb hcDAF ctr = LXR-beta agonism as hcDAF-12 counter-screen. shares compounds with hcDAF12 agonist. HEK293 Gal4-LXR tk-luc reporter, luminescence, 24 h; normalized: DMSO 0%, positive control 100%. activation, % at 6.8 µM. 3,400 tested, under 10 active. AID 743027;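 active = mean percent activation of the reporter above a cutoff set as the average over tested compounds plus their standard deviation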
Target sequence (P55055 whole entry, looked up, the tested form may be a part): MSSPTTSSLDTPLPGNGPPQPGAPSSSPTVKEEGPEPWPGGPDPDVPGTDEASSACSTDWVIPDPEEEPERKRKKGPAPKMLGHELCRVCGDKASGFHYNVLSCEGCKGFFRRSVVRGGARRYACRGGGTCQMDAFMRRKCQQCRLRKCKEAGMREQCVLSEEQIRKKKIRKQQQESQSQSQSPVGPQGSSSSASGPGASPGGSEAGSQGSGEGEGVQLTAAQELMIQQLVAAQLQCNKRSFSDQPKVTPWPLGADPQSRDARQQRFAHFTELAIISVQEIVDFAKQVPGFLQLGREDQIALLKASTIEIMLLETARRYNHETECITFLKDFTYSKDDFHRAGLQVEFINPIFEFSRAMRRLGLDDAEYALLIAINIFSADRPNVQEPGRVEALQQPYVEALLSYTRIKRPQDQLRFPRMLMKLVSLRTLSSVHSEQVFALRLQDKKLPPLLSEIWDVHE
hcDAF12 ag = confirmation of H. contortus DAF-12 agonists | shares compounds with hcDAF12 agonist | HEK293 hcDAF-12 lit1-tk-luc reporter, luminescence; % of Δ7-dafachronic acid response | activation, % at 6.8 µM | hit rate 61% among 3,400 | AID 743032;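 active = mean activation across triplicate tests above the threshold derived from the earlier primary screen, cut at about 5.5% in these data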;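 also: 0% = DMSO only wells and 100% = 3 µM Δ7-dafachronic acid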
The depositor's hits bear a star; . = no result shown. Compounds with a hit are over-represented: about 4.1% of the library has one in this group of screens.

SMILES | DAX1 inh-1 | hgDAF12 agonist | DAX1 inh-2 | hcDAF12 agonist | ssDAF-12 act | DAX1 conf | SF1 AF2mut Luc | LXRb hcDAF ctr | hcDAF12 ag
C=CCOc1c(Br)cc(CNc2ccc(NC(=O)CCC)cc2)cc1OCC | -1.3 | 1.7 | -0.1 | -1.2 | -0.3 | . | . | . | .
C(=Cc1c[nH]c2ccccc12)c1ccc2ccccc2n1 | -1.7 | 17.7* | 8.1* | 20.4* | 5.2* | 8.0* | 1.1 | 1.6 | 12.3*
Cn1c(/C=N/Nc2nc3ccccc3[nH]2)nc2ccccc21 | 1.9 | 15.1* | 5.5* | 16.6* | 1.9* | -2.4 | -3.6 | 1.9 | 8.0*
O=C(O)CC(NC(=O)c1ccccc1NC(=O)c1ccccc1)C(=O)O (stereo unspecified) | 0.7 | -2.4 | 0.8 | -0.1 | -1.4 | . | . | . | .
CCc1ccc(CCNC(=O)OCCCN2CCC3(CCC(c4ccccc4)CC3)C2=O)cc1 (stereo unspecified) | . | -5.7 | -3.4 | -2.2 | -1.7 | . | . | . | .
CN1/C(=C\C(=O)c2cccs2)Sc2ccccc21 | 1.5 | 16.6* | 4.6* | 20.9* | 2.9* | 10.4* | 7.0* | 2.4 | 21.4*
Cc1ccc(NC(=O)c2cc(-c3ccco3)on2)cc1 | -0.1 | 2.6 | -0.1 | 0.7 | -1.8 | . | . | . | .
COc1ccc(-c2nc3ccccc3s2)cc1 | -2.1 | 12.6* | 6.1* | 12.2* | 0.4 | 13.7* | 3.6* | 1.6 | 12.9*
Clc1ccccc1/C=N/NC1=Nc2cccc3cccc1c23 | 4.3* | 18.4* | 4.6* | 16.4* | 2.8* | 18.5* | 8.0* | 1.1 | 14.5*
Cc1c(C(=O)Nc2nc3ccccc3[nH]2)oc2ccccc12 | 2.3 | 21.1* | 5.7* | 24.2* | 3.8* | 13.8* | 7.4* | 2.0 | 13.2*
O=C(O)c1ccc(N/N=C/c2cccc(F)c2)cc1 | 0.3 | 20.5* | 6.3* | 7.1* | 1.2* | 14.8* | 8.3* | 1.4 | 10.0*
CC(=O)NCCNc1nc2cc(-c3cnn(CCC(C)C)c3)sc2c(=O)n1C | . | -3.4 | -2.1 | -3.8 | -1.4 | . | . | . | .
COc1cccc(C(=O)Nc2cccc(C(C)=O)c2)c1 | 2.1 | 7.5 | 1.6 | 0.3 | -0.6 | . | . | . | .
O=C1C(C=Nc2ccccc2O)=C(O)c2ccccc21 | 0.1 | 15.6* | 5.9* | 20.1* | 2.0* | 11.6* | 5.1* | 2.5 | 18.9*
Cc1noc(C)c1COc1ccccc1C(=O)NNC(=O)C(C)Oc1ccccc1F (stereo unspecified) | 0.7 | -0.2 | -0.8 | -1.6 | -1.1 | . | . | . | .
COC(=O)[C@]12C[C@H](CC(=O)N3CCSCC3)C(=O)N(Cc3ccc(Cl)cc3Cl)C1=C[C@H](C(C)(C)C)O[C@@H]2C | . | 1.3 | -0.7 | -3.0 | -0.6 | . | . | . | .
NC(=O)c1ccsc1NC(=O)COC(=O)c1ccc(Cl)nc1 | 0.9 | 0.2 | 1.2 | -1.6 | -1.1 | . | . | . | .
Cc1ccsc1C(=O)OCc1csc(-c2ccccc2)n1 | 0.8 | 16.3* | 4.7* | 13.2* | 2.7* | 21.1* | 14.1* | 1.1 | 13.8*
CSc1ccc(/C=C/c2ccc3cccc(O)c3n2)cc1 | 0.1 | 33.7* | 5.0* | 21.5* | 3.2* | 15.8* | 7.1* | 1.7 | 11.1*
Nc1nc(-c2ccccc2)nc2sc3c(c12)CCCC3 | 1.6 | 18.0* | 8.3* | 20.7* | 3.0* | 16.6* | 6.5* | 2.1 | 17.3*
Nc1nn(-c2cccc(F)n2)cc1-c1ccc(Cl)cc1 | -0.5 | 18.4* | 5.9* | 11.0* | 1.4* | 12.6* | 5.3* | 1.9 | 9.8*
Nc1[nH]n(-c2ccccc2)c(=O)c1N=Nc1ccc2c(c1)OCCO2 | -1.1 | 15.3* | 5.0* | 9.4* | 2.1* | 12.9* | 6.0* | 1.9 | 11.7*
O=C(Nc1cccc(O)c1)C(=O)Nc1ccccn1 | -2.3 | 8.7 | 6.1* | 8.2* | -0.3 | 10.0* | 5.6* | 1.2 | 4.2
O=C(NNS(=O)(=O)c1ccccc1[N+](=O)[O-])c1cccc(Br)c1 | 1.5 | 0.8 | -0.3 | 0.3 | -1.2 | . | . | . | .
COc1ccc(N=CC2=C(O)c3ccccc3C2=O)cc1 | -1.5 | 10.8* | 6.0* | 13.0* | 1.1* | 3.0 | -0.8 | 1.2 | 6.1*
SMILES | DAX1 inh-1 | hgDAF12 agonist | DAX1 inh-2 | hcDAF12 agonist | ssDAF-12 act | DAX1 conf | SF1 AF2mut Luc | LXRb hcDAF ctr | hcDAF12 ag
Fc1ccccc1/C=C/c1ccc2ccccc2n1 | -3.5 | 14.9* | 5.8* | 19.6* | 2.2* | 14.0* | 3.5* | 1.2 | 13.4*
C(=Cc1c[nH]c2ccccc12)c1nccc2ccccc12 | -1.7 | 22.8* | 14.6* | 23.7* | 4.1* | 13.8* | 7.1* | 1.6 | 18.3*
Cn1ncc(Cl)c1C(=O)Nc1ccc2c(c1)CCC2 | 1.0 | 10.1 | 5.8* | 6.8* | 1.3* | 5.3* | 2.5 | 0.5 | 5.7*
CNc1ccc(C=C2C=Cc3ccccc32)cc1 | 4.7* | 14.9* | 7.3* | 9.1* | 0.9 | 16.8* | 7.2* | 1.8 | 10.9*
CCc1ccc(CNC(=O)CCCC(=O)n2nc(C)c3ccccc32)cc1 | 0.0 | 2.0 | 2.0 | 1.9 | -1.1 | . | . | . | .
Fc1ccc(-c2nnc(-c3ccc4ccccc4c3)o2)cc1 | 1.4 | 20.3* | 7.0* | 8.0* | 2.1* | 10.5* | 5.2* | 1.7 | 12.3*
C#CCNC(=O)C[C@H]1C[C@@]2(C(=O)OC)C(=C[C@H](C3CCCC3)O[C@@H]2C)N(Cc2cccc3ccccc23)C1=O | . | 0.0 | -0.8 | -0.4 | -0.7 | . | . | . | .
COc1ccc(S(=O)(=O)NC(C)C(=O)NCc2ccncc2)cc1C (stereo unspecified) | -0.7 | 0.0 | 0.3 | -1.2 | -0.6 | . | . | . | .
Cc1ccc2c(c1)Cc1nc3ccccc3nc1-2 | -2.1 | 19.8* | 7.4* | 16.5* | 2.8* | 14.3* | 8.5* | 1.6 | 14.7*
COC(=O)[C@]12C[C@H](CC(=O)N3CCC(c4ccccc4)CC3)C(=O)N(CCc3ccc(OC)c(OC)c3)C1=C[C@H](C(C)C)O[C@@H]2C1CC1 | . | -5.3 | -1.5 | 0.0 | -1.4 | . | . | . | .
O=C(Nc1nc2ccccc2[nH]1)c1ccc(Br)o1 | 1.8 | 16.7* | 6.0* | 10.7* | 1.4* | 7.9* | 5.2* | 1.0 | 7.4*
COc1ccc(NC(=S)NC(=O)/C=C/c2ccccc2)cc1 | -0.6 | -2.2 | -0.5 | -1.6 | -1.6 | . | . | . | .
Cc1cc(C)n2c(SCC(=O)NC3CCCCC3C)nnc2n1 (stereo unspecified) | 1.4 | -0.4 | -0.2 | -1.4 | -1.8 | . | . | . | .
c1ccc2c(c1)COc1c3cc4c(cc3nn1-2)OCO4 | 2.1 | 29.2* | 8.7* | 11.2* | 1.2* | 17.9* | 9.1* | 1.4 | 12.7*
CCN(CC)c1ccc(NC(=O)c2cc3c(C)nn(-c4ccccc4)c3s2)cc1 | . | 0.2 | -0.7 | 0.0 | -1.8 | . | . | . | .

Screening data as filed in PubChem BioAssay.
